Measured values taken from paper PMC7862700, “An all-to-all approach to the identification of sequence-specific readers for epigenetic DNA modifications on cytosine”.

How the values were obtained:
Test in all cases: DAPPL (digital affinity profiling via proximity ligation, sequencing); 10 mM Tris-HCl pH 7.5, 50 mM NaCl, 1 mM DTT, 4% glycerol, room temperature, 30 min; GST-TFs on glutathione beads, 16-mer random dsDNA library, 0.1% formaldehyde crosslink after washing; high values mean tight binding
FEV = biological target: T1, FEV (Homo sapiens, UniProt Q99581 1-238); conditions: protein: recombinant; tags: N-terminal GST; dsDNA, one strand shown
T1 sequence: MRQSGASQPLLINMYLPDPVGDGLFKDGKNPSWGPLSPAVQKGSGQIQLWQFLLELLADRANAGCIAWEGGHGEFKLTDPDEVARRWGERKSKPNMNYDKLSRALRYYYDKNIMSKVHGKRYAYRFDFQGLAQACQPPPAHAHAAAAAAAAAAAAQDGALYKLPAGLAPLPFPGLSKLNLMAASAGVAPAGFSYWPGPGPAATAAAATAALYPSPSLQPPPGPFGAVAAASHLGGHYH
In short: (§1)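 GST fusions of human transcription factors were expressed in yeast and captured with glutathione beads. Once given DNA barcodes and pooled alongside a tag-only sample, they were incubated for 30 min at room temperature with 200 nmole of a random double-stranded 16-mer DNA library in Tris/NaCl/DTT/glycerol buffer, then washed, crosslinked (0.1% formaldehyde), proximity-ligated, PCR-amplified and sequenced on an Illumina NextSeq500. The binding signal of each hexamer is its read frequency for a factor divided by its frequency for the tag-only sample.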

ETV5 = ETV5 (Homo sapiens, UniProt P41161 1-510); conditions: protein: recombinant; tags: N-terminal GST; dsDNA, one strand shown
ETV5, sequence (P41161 whole entry): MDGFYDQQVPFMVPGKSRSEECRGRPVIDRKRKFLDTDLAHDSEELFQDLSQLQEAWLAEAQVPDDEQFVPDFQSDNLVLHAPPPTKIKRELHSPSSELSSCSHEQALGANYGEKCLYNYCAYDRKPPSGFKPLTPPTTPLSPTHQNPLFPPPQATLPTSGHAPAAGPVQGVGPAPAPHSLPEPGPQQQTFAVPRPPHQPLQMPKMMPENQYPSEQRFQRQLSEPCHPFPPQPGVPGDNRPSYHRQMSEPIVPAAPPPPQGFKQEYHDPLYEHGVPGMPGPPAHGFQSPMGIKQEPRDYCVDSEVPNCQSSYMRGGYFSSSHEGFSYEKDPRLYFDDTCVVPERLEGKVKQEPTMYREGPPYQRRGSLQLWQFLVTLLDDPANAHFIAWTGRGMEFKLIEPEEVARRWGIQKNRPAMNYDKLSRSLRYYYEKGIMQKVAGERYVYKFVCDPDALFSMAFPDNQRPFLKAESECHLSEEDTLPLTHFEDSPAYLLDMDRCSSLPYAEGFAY
In short: as §1

HSF1 = HSF1 (Homo sapiens, UniProt Q00613 1-529); conditions: protein: recombinant; tags: N-terminal GST; chain copies: 3; dsDNA, one strand shown
HSF1, sequence (Q00613 whole entry): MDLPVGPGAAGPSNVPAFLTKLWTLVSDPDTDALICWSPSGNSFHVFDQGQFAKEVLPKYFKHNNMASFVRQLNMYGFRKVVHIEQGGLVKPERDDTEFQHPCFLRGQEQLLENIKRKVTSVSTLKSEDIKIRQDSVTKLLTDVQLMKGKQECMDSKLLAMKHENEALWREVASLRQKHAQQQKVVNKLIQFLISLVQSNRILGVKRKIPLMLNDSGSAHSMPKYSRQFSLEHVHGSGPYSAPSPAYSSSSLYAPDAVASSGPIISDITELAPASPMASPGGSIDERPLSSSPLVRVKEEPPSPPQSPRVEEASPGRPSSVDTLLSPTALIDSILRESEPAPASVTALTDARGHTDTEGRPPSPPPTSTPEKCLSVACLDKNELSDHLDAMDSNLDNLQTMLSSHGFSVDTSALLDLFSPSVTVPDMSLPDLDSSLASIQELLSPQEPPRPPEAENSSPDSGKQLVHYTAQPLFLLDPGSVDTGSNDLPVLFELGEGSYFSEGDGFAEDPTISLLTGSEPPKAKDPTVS
In short: as §1

SPIC = biological target: T2, SPIC (Homo sapiens, UniProt Q8N5J4 1-248); conditions: protein: recombinant; tags: N-terminal GST; dsDNA, one strand shown
T2 sequence: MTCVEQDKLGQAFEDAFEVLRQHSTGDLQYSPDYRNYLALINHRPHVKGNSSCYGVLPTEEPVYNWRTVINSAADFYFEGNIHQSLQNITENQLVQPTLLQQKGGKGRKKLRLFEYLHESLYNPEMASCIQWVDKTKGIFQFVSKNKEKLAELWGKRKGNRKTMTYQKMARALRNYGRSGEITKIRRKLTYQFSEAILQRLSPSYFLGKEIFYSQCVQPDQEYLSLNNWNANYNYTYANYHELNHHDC
In short: as §1

ELF4 = ELF4 (Homo sapiens, UniProt Q99607 1-663); conditions: protein: recombinant; tags: N-terminal GST; dsDNA, one strand shown
ELF4, sequence (Q99607 whole entry): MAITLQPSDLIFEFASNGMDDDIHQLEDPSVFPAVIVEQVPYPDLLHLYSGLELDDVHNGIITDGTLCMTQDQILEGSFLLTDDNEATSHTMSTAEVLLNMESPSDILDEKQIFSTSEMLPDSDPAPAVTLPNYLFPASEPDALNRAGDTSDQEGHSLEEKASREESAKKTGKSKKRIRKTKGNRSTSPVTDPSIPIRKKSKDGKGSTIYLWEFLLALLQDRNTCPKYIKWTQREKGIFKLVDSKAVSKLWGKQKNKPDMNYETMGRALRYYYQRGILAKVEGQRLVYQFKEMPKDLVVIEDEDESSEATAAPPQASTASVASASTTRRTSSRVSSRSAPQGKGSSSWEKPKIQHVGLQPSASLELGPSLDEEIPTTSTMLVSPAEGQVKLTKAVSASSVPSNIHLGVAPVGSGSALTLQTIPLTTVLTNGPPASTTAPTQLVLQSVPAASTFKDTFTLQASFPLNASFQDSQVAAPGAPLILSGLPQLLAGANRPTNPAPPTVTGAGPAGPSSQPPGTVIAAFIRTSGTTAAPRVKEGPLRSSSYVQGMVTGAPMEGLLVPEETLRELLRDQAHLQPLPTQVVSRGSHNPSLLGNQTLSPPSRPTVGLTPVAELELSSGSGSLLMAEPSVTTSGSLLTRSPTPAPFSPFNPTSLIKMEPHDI
In short: as §1

ELK4 = biological target: T3, ELK4 (Homo sapiens, UniProt P28324-2 1-405); conditions: protein: recombinant; tags: N-terminal GST; dsDNA, one strand shown
T3 sequence: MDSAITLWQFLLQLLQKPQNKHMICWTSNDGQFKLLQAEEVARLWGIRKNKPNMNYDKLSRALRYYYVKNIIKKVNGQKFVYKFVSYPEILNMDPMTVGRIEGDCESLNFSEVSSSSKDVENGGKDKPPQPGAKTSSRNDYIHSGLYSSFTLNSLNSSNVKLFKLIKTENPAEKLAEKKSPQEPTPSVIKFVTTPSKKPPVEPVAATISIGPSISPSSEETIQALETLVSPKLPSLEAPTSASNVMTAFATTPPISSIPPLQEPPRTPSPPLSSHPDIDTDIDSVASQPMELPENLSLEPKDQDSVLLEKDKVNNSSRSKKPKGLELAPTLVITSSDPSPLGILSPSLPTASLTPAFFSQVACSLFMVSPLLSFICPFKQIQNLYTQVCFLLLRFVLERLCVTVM
In short: as §1

ETV2 = biological target: T4, ETV2 (Homo sapiens, UniProt O00321 1-342); conditions: protein: recombinant; tags: N-terminal GST; dsDNA, one strand shown
T4 sequence: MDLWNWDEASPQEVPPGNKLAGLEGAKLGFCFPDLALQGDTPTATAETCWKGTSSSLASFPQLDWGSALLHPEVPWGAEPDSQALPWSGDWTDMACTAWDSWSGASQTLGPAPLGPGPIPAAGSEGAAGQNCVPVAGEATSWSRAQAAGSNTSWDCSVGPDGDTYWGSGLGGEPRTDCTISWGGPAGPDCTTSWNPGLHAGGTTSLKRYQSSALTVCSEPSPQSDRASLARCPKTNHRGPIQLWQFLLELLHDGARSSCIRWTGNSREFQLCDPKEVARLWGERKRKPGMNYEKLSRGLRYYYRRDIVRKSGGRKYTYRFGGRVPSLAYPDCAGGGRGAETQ
In short: as §1

ELF3 = biological target: T5, ELF3 (Homo sapiens, UniProt P78545 1-371); conditions: protein: recombinant; tags: N-terminal GST; dsDNA, one strand shown
T5 sequence: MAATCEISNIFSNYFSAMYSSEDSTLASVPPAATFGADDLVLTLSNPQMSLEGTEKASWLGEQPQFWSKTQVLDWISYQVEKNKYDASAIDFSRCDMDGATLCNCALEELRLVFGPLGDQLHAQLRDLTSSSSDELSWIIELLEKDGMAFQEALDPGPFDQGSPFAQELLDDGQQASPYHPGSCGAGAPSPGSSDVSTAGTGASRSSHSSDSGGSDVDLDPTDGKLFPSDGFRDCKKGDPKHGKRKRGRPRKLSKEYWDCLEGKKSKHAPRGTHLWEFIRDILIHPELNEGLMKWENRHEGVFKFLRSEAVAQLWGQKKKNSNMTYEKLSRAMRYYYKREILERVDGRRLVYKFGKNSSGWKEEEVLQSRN
In short: as §1

CRX = CRX (Homo sapiens, UniProt O43186 1-299); conditions: protein: recombinant; tags: N-terminal GST; dsDNA, one strand shown
CRX, sequence (O43186 whole entry): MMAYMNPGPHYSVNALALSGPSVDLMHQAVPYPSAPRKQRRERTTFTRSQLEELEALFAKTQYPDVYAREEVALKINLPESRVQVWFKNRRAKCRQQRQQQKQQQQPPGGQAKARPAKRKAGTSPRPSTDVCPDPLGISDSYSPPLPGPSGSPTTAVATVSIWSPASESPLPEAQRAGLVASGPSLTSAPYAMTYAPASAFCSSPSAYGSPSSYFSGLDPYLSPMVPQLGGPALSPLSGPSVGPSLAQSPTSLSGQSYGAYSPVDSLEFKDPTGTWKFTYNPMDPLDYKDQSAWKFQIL
In short: as §1

ETV1 = ETV1 (Homo sapiens, UniProt P50549 1-477); conditions: protein: recombinant; tags: N-terminal GST; dsDNA, one strand shown
ETV1, sequence (P50549 whole entry): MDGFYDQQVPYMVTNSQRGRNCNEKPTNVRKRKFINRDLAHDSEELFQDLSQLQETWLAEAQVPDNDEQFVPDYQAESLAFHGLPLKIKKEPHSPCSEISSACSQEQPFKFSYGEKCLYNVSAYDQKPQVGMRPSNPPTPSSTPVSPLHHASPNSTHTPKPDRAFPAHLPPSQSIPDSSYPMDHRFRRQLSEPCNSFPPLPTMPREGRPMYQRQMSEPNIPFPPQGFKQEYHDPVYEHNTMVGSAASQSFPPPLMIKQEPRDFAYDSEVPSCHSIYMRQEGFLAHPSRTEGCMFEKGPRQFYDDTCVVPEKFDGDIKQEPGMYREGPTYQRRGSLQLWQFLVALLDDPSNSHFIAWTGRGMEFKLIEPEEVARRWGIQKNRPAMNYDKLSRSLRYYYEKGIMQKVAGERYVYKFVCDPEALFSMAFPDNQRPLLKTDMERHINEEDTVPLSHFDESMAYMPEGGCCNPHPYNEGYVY
In short: as §1

CGTATT
binding signal (FEV): 1.07 fold enrichment (6-mer frequency, TF over GST control)
binding signal (ETV5): 1.2 fold enrichment (6-mer frequency, TF over GST control)
binding signal (HSF1): 1.21 fold enrichment (6-mer frequency, TF over GST control)
binding signal (SPIC): 1.22 fold enrichment (6-mer frequency, TF over GST control)
binding signal (ELF4): 1.16 fold enrichment (6-mer frequency, TF over GST control)
binding signal (ELK4): 1.18 fold enrichment (6-mer frequency, TF over GST control)
binding signal (ETV2): 1.38 fold enrichment (6-mer frequency, TF over GST control)
binding signal (ELF3): 1.04 fold enrichment (6-mer frequency, TF over GST control)
binding signal (CRX): 1.46 fold enrichment (6-mer frequency, TF over GST control)
binding signal (ETV1): 1.22 fold enrichment (6-mer frequency, TF over GST control)
